# Measurements as given in PubChem BioAssay (NCATS).
# Where “and” joins values, the source holds several entries; their conditions need not be identical. Identical values can stand only once. Inconclusive results are not listed. Calls of active or inactive are those of the source. Unless noted, calls follow the shape of the full dose curve.
# Key:
# [1] = molecular target: Androgen receptor (Homo sapiens) (UniProt P10275); assay: qHTS assay for small molecule agonists of androgen receptor signaling (AID 588515; active = well fitted curve in the direction sought with a large enough effect in the signal ratio, with a control signal flat; the % refers to the signal ratio; also: % is scaled to controls: 0 for no effect and ±100 for the full control effect); details: AR-UAS-bla HEK293, beta-lactamase ratio, agonist 16 h; stronger effect = higher value
# How it was run: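 Stimulation of an AR-responsive β-lactamase reporter in GripTite HEK293 cells was measured after 16 h compound exposure at 37 °C, via CCF4 fluorescence after 2 h RT. EC50 from Hill fits, normalized to R1881 at 30 nM.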
# [2] = molecular target: Androgen receptor (Homo sapiens) (UniProt P10275); assay: qHTS assay for small molecule antagonists of androgen receptor signaling (AID 588516; active = well fitted curve in the direction sought with a large enough effect in the signal ratio, with a control signal flat, not every such curve was filed as active; the % refers to the signal ratio; also: % is scaled to controls: 0 for no effect and ±100 for the full control effect); details: AR-UAS-bla HEK293, beta-lactamase ratio, antagonist mode, 16 h; series mostly up to 76.8 µM
# How it was run: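 AR-UAS-bla-GripTite HEK 293 cells (2000/well, 5 h at 37 C) received compound titrations, then R1881 at 10 nM final; after 16 h at 37 C, CCF4 dye 2 h RT, beta-lactamase fluorescence read; IC50 from Hill fits.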
# [3] = molecular target: Bile acid receptor (Homo sapiens) (UniProt Q96RI1); assay: qHTS assay for small molecule antagonists of farnesoid X receptor signaling (AID 588526); details: HEK293T FXR-UAS-bla, beta-lactamase ratio, antagonist mode; series mostly up to 76.7 µM; also: % is scaled to controls: 0 for no effect and ±100 for the full control effect
# How it was run: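 Concentration-response titrations were fitted to the Hill equation for half-maximal inhibition and maximal response, with data normalised to 50 uM chenodeoxycholic acid and DMSO control wells. Cells: FXR-UAS-bla HEK293T, dialyzed FBS.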
# [4] = molecular target: Bile acid receptor (Homo sapiens) (UniProt Q96RI1); assay: qHTS assay for small molecule agonists of farnesoid X receptor signaling (AID 588527); details: HEK293T FXR-UAS-bla, beta-lactamase ratio, 16 h; activation: stronger effect = higher value;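 also: 0% = vehicle basal and 100% = reference agonist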
# How it was run: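 Agonist-mode beta-lactamase reporter in GeneBLAzer FXR-UAS-bla HEK293T cells, titration up to 92 uM, 16 h exposure at 37 C, CCF4 fluorescence. Response scaled to DMSO (0%) and 100 uM chenodeoxycholic acid (100%), then Hill-fitted for EC50 and efficacy.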
# [5] = molecular target: Glucocorticoid receptor (Homo sapiens) (UniProt P04150); assay: qHTS assay for small molecule agonists of glucocorticoid receptor signaling (AID 588532; active = well fitted curve in the direction sought with a large enough effect in the signal ratio, with a control signal flat; the % refers to the signal ratio;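 also: 100% = dexamethasone at 0.1 µM and 0% = DMSO only wells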); details: HeLa MMTV-bla, beta-lactamase ratio, agonist, 18 h; activation: stronger effect = higher value, percent of dexamethasone control, DMSO zero
# How it was run: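 Titration series, up to 92 uM, applied to GRE-bla HeLa cells for 18 h at 37 C. Detection by CCF4 FRET substrate after 2 h at RT.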
# [6] = qHTS assay for small molecule antagonists of peroxisome proliferator-activated receptor delta signaling (AID 588535; active = well fitted inhibition curve with a large enough effect in the signal ratio, with a control signal flat, not every such curve was filed as active; the % refers to the signal ratio;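 as to max response: cells co-treated with a PPAR-delta agonist as stimulator during compound exposure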); details: HEK293T PPARd-UAS-bla, beta-lactamase FRET ratio, 18 h; 460 nm channel
# How it was run: (§1)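 Compounds tested in titration on PPAR-delta-UAS-bla HEK293T cells grown in charcoal/dextran-stripped serum (2%); beta-lactamase activity read via CCF4 emission at 460 and 530 nm.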
# [7] = molecular target: Peroxisome proliferator-activated receptor delta (Homo sapiens) (UniProt Q03181); assay: as above; details: HEK293T PPARd-UAS-bla, beta-lactamase FRET ratio, 18 h; series mostly up to 76.7 µM
# How it was run: as §1
# [8] = molecular target: Thyroid hormone receptor beta (Homo sapiens) (UniProt P10828); assay: qHTS assay for small molecule antagonists of thyroid hormone receptor beta signaling (AID 588547; active = well fitted inhibition curve with a large enough effect in the signal ratio, with a control signal flat, not every such curve was filed as active; the % refers to the signal ratio;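 also: cells stimulated with 0.4 nM T3 agonist during compound exposure; % is scaled to controls: 0 for no effect and ±100 for the full control effect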); details: TR-UAS-bla HEK293, beta-lactamase ratio, antagonist mode, 18 h
# How it was run: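 TR-UAS-bla GripTite HEK293 cells in 2% charcoal/dextran FBS medium were preincubated 4 h at 37 C, given compound (0.59 nM to 92 uM) plus 0.4 nM T3 (final) for 18 h, then CCF4 for 2 h at RT; Hill fit gave IC50.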
# [9] = qHTS assay for small molecule agonists of the antioxidant response element (ARE) signaling pathway (AID 651741; active = well fitted activation curve with a large enough effect in the signal ratio; the % refers to the signal ratio; also: % of control where 0% means no effect); details: HepG2 ARE-bla reporter, beta-lactamase FRET ratio, 16 h; series mostly up to 96 µM
# How it was run: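 Beta-lactamase reporter expression driven by the antioxidant response element in HepG2 cells was detected by fluorescence with LiveBLAzer B/G FRET substrate (2 h, room temperature) following 16 h compound treatment at 37 C.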
# [10] = qHTS assay for small molecule activators of the nuclear factor-kappa B (NF-kB) signaling pathway (AID 651749; active = well fitted activation curve with a large enough effect in the signal ratio; the % refers to the signal ratio; also: % of control where 0% means no effect); details: NF-kB-bla ME-180 cells, beta-lactamase FRET ratio, 16 h; activation: stronger effect = higher value
# How it was run: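 Beta-lactamase reporter expression, controlled by NF-kB response elements in ME-180 cells, was quantified fluorometrically via FRET disruption; cells at 2,000/well had been incubated with 23 nL test compound for 16 hr.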
# [11] = qHTS assay for small molecule activators of the human pregnane X receptor (PXR) signaling pathway (AID 720659; call rule not given here; also: 0% is about no effect); details: DPX-2 HepG2 CYP3A4-luciferase, 24 h; series mostly up to 92.3 µM
# [12] = molecular target: Vitamin D3 receptor (Homo sapiens) (UniProt P11473); assay: qHTS assay for small molecule agonists of vitamin D receptor signaling (AID 588543); details: HEK293T VDR-UAS-bla, beta-lactamase ratio, 16 h; series mostly up to 76.8 µM;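 also: 0% = DMSO basal and 100% = reference agonist control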
# How it was run: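 GeneBLAzer VDR-UAS-bla HEK293T cells in 2% charcoal-stripped FBS medium were dosed with compound titrations for 16 h at 37 °C; CCF4 β-lactamase readout (405 nm ex, 460/530 nm em). EC50 and efficacy from Hill fits, normalized to 50 nM calcitriol (100%) and DMSO (0%).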
# Chain of Peroxisome proliferator-activated receptor delta (Homo sapiens) (Q03181 whole entry, looked up): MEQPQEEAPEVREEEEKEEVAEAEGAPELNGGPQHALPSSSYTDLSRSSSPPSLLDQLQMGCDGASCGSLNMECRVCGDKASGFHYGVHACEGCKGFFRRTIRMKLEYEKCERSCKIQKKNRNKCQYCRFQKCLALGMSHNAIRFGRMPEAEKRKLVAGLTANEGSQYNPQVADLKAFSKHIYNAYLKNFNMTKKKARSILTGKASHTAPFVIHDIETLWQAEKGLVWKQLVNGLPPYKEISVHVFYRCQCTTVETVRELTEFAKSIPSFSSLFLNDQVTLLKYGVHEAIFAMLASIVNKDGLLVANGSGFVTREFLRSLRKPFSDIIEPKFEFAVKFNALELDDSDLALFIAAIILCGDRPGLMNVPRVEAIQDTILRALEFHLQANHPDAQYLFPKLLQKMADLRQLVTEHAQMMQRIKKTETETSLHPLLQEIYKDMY
# Chain of Vitamin D3 receptor (Homo sapiens) (P11473 whole entry, looked up): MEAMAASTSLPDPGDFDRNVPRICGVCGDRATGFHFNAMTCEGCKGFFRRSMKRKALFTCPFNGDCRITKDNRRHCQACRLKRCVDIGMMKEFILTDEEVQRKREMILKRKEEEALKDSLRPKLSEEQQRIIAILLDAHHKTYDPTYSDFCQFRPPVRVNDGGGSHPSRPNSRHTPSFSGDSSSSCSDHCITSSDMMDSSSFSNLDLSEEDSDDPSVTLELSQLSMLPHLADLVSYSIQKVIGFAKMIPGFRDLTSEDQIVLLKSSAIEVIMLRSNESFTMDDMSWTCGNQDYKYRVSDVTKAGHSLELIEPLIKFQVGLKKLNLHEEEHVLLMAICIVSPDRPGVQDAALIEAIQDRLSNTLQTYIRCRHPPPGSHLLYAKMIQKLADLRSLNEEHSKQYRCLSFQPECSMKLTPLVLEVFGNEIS
# Chain of Glucocorticoid receptor (Homo sapiens) (P04150 whole entry, looked up): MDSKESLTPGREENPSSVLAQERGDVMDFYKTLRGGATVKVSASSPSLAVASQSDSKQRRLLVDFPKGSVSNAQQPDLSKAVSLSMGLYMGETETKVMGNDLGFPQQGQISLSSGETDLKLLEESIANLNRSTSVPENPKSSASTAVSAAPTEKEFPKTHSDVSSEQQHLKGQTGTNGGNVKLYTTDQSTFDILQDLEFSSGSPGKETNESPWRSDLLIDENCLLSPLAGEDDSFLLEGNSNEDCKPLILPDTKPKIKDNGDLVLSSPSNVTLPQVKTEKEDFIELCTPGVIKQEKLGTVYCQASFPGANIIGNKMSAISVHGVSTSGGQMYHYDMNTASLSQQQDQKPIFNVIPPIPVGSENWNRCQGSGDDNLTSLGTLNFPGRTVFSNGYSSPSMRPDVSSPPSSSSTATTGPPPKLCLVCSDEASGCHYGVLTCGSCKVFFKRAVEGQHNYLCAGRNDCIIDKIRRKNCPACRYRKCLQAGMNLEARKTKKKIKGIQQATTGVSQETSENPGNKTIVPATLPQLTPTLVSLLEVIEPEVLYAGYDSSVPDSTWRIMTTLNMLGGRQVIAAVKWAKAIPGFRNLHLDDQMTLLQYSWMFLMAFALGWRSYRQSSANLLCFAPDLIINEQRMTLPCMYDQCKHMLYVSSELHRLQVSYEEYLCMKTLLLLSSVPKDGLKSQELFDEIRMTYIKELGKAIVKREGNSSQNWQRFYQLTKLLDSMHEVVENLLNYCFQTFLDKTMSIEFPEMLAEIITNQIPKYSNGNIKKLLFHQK
# Chain of Androgen receptor (Homo sapiens) (P10275 whole entry, looked up): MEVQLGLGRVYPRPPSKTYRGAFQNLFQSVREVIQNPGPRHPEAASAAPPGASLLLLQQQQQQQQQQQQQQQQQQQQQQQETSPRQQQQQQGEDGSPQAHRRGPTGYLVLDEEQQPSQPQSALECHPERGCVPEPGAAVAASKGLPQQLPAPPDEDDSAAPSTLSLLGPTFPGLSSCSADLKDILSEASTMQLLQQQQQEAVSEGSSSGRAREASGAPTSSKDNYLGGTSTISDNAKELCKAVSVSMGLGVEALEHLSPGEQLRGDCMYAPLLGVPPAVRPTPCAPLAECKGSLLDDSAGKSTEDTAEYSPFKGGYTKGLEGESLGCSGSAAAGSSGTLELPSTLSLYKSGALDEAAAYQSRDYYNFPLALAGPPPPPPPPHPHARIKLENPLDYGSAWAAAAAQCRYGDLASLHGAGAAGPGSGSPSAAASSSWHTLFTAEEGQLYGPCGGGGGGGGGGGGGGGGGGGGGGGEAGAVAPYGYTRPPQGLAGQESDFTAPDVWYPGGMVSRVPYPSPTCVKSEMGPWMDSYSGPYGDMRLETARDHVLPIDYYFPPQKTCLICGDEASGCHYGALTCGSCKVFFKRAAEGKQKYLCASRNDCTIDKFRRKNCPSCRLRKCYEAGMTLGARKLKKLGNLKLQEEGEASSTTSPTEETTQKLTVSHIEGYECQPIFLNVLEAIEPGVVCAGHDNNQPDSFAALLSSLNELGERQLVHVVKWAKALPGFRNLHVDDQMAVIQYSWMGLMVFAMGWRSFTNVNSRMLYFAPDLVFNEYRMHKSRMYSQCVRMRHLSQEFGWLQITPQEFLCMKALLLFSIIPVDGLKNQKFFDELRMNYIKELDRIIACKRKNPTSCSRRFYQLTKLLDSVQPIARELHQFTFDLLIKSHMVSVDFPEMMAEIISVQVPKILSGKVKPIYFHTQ
# Chain of Bile acid receptor (Homo sapiens) (Q96RI1 whole entry, looked up): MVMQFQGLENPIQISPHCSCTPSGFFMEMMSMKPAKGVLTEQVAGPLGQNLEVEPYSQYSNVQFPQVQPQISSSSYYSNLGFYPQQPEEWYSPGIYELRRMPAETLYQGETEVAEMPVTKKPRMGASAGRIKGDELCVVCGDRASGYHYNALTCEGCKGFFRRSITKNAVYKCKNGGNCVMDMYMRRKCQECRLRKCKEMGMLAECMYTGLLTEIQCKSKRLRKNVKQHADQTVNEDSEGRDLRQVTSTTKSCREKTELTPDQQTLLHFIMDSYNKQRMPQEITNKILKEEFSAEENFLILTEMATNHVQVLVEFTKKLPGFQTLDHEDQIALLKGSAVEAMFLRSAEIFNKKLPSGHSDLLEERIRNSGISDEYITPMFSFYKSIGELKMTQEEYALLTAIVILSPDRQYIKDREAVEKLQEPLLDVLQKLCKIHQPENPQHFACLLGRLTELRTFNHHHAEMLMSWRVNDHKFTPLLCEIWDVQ
# Chain of Thyroid hormone receptor beta (Homo sapiens) (P10828 whole entry, looked up): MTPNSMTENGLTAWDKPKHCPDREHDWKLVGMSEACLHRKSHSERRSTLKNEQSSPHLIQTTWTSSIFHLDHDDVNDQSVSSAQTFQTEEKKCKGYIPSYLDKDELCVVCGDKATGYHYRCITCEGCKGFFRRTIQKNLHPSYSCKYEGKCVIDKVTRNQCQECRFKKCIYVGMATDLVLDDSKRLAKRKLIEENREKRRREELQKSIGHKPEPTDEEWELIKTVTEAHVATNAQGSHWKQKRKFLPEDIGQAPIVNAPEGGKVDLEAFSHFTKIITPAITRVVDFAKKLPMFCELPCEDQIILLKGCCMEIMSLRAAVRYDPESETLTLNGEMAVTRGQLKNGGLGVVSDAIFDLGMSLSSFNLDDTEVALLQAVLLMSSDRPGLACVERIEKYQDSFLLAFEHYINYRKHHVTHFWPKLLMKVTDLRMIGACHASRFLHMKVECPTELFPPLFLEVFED
Structure (SMILES),activation [1],Potency [2],Potency [3],activation [4],activation [5],max response [6] [%],Potency [7],activity change % (negative = inhibition) [8],Potency [9],activation [10],outcome [11],outcome [12]
COc1nc(C)nc(NC(=O)NS(=O)(=O)c2ccccc2CCC(F)(F)F)n1,6.02% (inactive),inactive,inactive,1.64% (inactive),-2.83% (inactive),34.6,inactive,9.28% (inactive),inactive,-0.385% (inactive),inactive,–
O=C(O)c1nc(Cl)ccc1Cl,–,–,–,–,-4.22% (inactive) and 6.64% (inactive),–,–,-7.12% (inactive),–,–,inactive,–
CC(C)C(=O)OCC(C)(C)C(OC(=O)C(C)C)C(C)C (configuration not stated),–,–,–,–,-2.67% (inactive),-3.86,inactive,4.21% (inactive),inactive,-2.62% (inactive),–,–
Cc1cc(C)nc(NC(=O)NS(=O)(=O)c2ccccc2C(=O)OC2COC2)n1,-3.69% (inactive),inactive,inactive,1.23% (inactive),10.1% (inactive),2.3,inactive,4.53% (inactive),–,1.32% (inactive),inactive,–
CC(C)(C)C(=O)[C@H](Oc1ccc(Cl)cc1)n1cncn1,–,–,–,–,-0.211% (inactive),–,–,-10.2% (inactive),–,-5.68% (inactive),–,inactive
CC(C)(C)C(=O)[C@@H](Oc1ccc(Cl)cc1)n1cncn1,–,–,–,–,6.65% (inactive),38.3,inactive,-10.6% (inactive),–,-1.55% (inactive),–,inactive
Nc1nc(N)nc(Cl)n1,–,–,–,–,-0.33% (inactive) and 1.13% (inactive),–,–,-10% (inactive) and 5.94% (inactive) and 4.29% (inactive),inactive,–,inactive,–
Nc1ccc([N+](=O)[O-])cc1Cl,-9.37% (inactive),–,inactive,-2.5% (inactive),-4.74% (inactive),-22.4,inactive,-8.47% (inactive),inactive,0.235% (inactive),inactive,inactive
Clc1ccccc1-c1nnc(-c2ccccc2Cl)nn1,–,–,–,–,–,-44.7,inactive,–,–,–,–,inactive
C=C(C)CN(CC)c1c([N+](=O)[O-])cc(C(F)(F)F)cc1[N+](=O)[O-],–,–,–,–,1.61% (inactive),5.96,inactive,–,–,-4.66% (inactive),–,inactive
Cn1cc(-c2ccccc2)c(=O)c(-c2cccc(C(F)(F)F)c2)c1,–,–,–,–,-15.3% (inactive),16.9,inactive,1.65% (inactive),–,-0.874% (inactive),–,–
CS(=O)(=O)c1cc(C(F)(F)F)ccc1C(=O)c1cnoc1C1CC1,–,–,–,–,11.4% (inactive),51.3,inactive,–,–,0.439% (inactive),–,–
